From PubChem
hgDAF-12 ag: activates the H. glycines DAF-12 receptor ligand-binding domain; hit rate 1.8% among 370,000; HEK293 GAL4-hgDAF12 UAS-luciferase reporter, agonist luminescence; normalized to butyrate control; AID 687014; activation, % at 6.8 µM;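 active means activation above a cutoff set at the mean of all screened compounds plus 3 SD, cut at about 10% in these data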
ssDAF12 agonist: activators of S. stercoralis DAF-12 nuclear receptor; hit rate 1% among 370,000; HEK293 ssDAF-12/GRIP1 lit1-tk-luc reporter, luminescence; % of 3 µM dafachronic acid response; activation, % at 6.8 µM;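 active means activation above the mean over all tested compounds plus 3 SD, cut at about 0.9% in these data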
APP 5'UTR act: activates APP 5'UTR luciferase reporter; SH-SY5Y APP 5'UTR luciferase reporter, luminescence; zero percent = DMSO vehicle wells; activation, % at 2 µM; hit rate 1% among 190,000; AID 1276;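 active means activation above a set limit, based on mean plus 3 SD of controls, cut at about 140% in these data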
hcDAF-12 act: H. contortus DAF-12 activation, primary screen; HEK293 hcDAF-12 lit1-tk-luc reporter, luminescence; 0% DMSO, 100% Δ7-dafachronic acid; activation, % at 6.8 µM; hit rate 1.4% among 370,000;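 active means activation above the mean of all tested compounds plus 3 SD, cut at about 5.5% in these data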
NF-kB neuron act: raises NF-kB expression in human neuronal cells | fold change at 12.5 µM | NF-kB reporter expression; active compounds read high | AID 1239 | hit rate 1.6% among 190,000; in the data active means fold change above about 3.3
Hits are given with their value; – = inactive; · = no result shown. Hits are enriched below; roughly 3.4% of the tested compounds scored in any of these assays.

SMILES	hgDAF-12 ag	ssDAF12 agonist	APP 5'UTR act	hcDAF-12 act	NF-kB neuron act
CCOC(=O)CNc1c(-c2ccccc2)nc2ccc(Cl)cn12	–	–	–	–	–
O=C(O)c1ccc(N/N=C/c2c[nH]c3ccccc23)cc1	–	–	·	5.8	·
C[C@@H]1OCN(C)[C@H]2C[C@H]3c4[nH]c5cccc(-c6ccc7c(c6)OCO7)c5c4CCN3C[C@@H]12	–	–	·	–	·
O=C(O)c1ccccc1SC1CC(=O)N(c2ccccc2)C1=O (centres undefined)	–	–	–	6.0	–
Cc1cccc(-c2cccc3c4c([nH]c23)[C@@H]2C[C@H](N(C)C(=O)c3ccco3)[C@H]([C@H](C)O)C(=O)N2CC4)c1	–	–	·	–	·
CCN(Cc1ccccc1)S(=O)(=O)c1ccc(C(=O)N(CCCN(C)C)c2nc3c(F)cccc3s2)cc1	–	–	·	5.7	·
COC(=O)c1cn(Cc2cccnc2)c(=O)c2ccccc12	–	0.9	–	–	–
CCOc1ccccc1NC(=O)CSc1nnc(SCc2ccccc2)s1	–	–	·	–	·
CC(C)C(=O)N/N=C/c1ccc(OCc2ccccc2)cc1	–	–	–	–	–
CN(C(=O)c1ccco1)c1nc(-c2ccccc2)cs1	11	–	·	5.9	·
OC(c1ccccc1)(c1ccccc1)C1CCN(CCCNc2cccc(Br)c2)CC1	–	–	·	–	·
CCOC(=O)c1cc(C#N)c(SC)nc1C	–	–	·	–	·
C=CCSc1n[nH]c(-c2ccc(OC)cc2)n1	12	–	–	–	–
CCCC[C@H]1C2CC(OC(=O)Nc3ccc(C(F)(F)F)cc3)C(C2)[C@H]2CCCCN21 (some centres undefined)	–	–	·	–	·
C#CCOCCOCCOCCNc1nc(N2CCOCC2)nc(N2CCN(C(=O)[C@H](CCC(=O)O)n3cc(C(N)CO)nn3)CC2)n1 (some centres undefined)	–	–	·	–	·
S=c1[nH]ccn1-c1c(Cl)cccc1Cl	–	–	·	6.5	·
COc1cccc(C(=O)Nc2nnc(SCC(=O)Nc3ccc(NC(C)=O)cc3)s2)c1	–	–	·	5.6	·
CN(C)c1ccc(N/C=C/C(=O)c2ccc(F)cc2)cc1	·	·	–	·	4.64
COc1ccc(-c2ccc(=O)n(Cc3c(F)cccc3Cl)n2)cc1	–	–	·	–	·
C=CCn1c(Cc2cccs2)nnc1SCC(=O)Nc1ccc2c(c1)OCO2	–	–	·	–	·
O=C(Nc1cccc([N+](=O)[O-])c1)c1ccc2nsnc2c1	–	–	·	–	·
O=C(NCC1CCCO1)c1ccccc1 (centres undefined)	–	–	–	–	–
COc1ccc(-c2ccn(-c3cccc(F)n3)n2)cc1	–	–	138.3	–	–
Clc1ccc(-c2ccc(SCc3ccccn3)nn2)cc1	–	–	–	–	–
CC(=O)Oc1ccc2c(=O)c(Oc3ccccc3[N+](=O)[O-])coc2c1	–	–	–	–	–
SMILES	hgDAF-12 ag	ssDAF12 agonist	APP 5'UTR act	hcDAF-12 act	NF-kB neuron act
COc1ccc(-n2c(SCC(=O)NNC(=S)Nc3ccc(C)cc3)nnc2-c2ccccc2)cc1	–	–	·	–	·
COc1cc(C)ccc1OCc1cc(C(=O)NCc2ccncc2)no1	10.5	–	·	–	·
O=[N+]([O-])c1cc(N=Nc2ccc3ccccc3c2)ccc1O	–	1.3	·	–	·
COC(=O)c1ccc(Oc2nc(C)cc(Oc3ccccc3)n2)cc1	–	–	–	–	–
CCCNC(=O)c1nn2cc(Br)cnc2c1Cl	–	–	–	–	·
CC1Oc2ccccc2N(CC(=O)NCc2ccc3c(c2)OCO3)C1=O (centres undefined)	11.3	–	–	–	–
O=C(CCSc1ccc(Cl)cc1)Nc1cccnc1	–	–	–	–	7.7
Cc1cccc(C)c1NC(=O)C1(C)CSCC(=O)N1CCCn1ccnc1 (centres undefined)	–	2.1	·	–	·
Fc1ccccc1N1CCN(c2ncnc3[nH]ncc23)CC1	–	–	–	–	3.55
O=C(CSc1nnc(COc2ccccc2)n1-c1ccc(Cl)cc1)Nc1ccc(OCc2ccccc2)cc1	–	–	·	–	·
COc1cc(CCCN2CCNC[C@@H]2Cc2ccc(O)cc2)cc(OC)c1OC	–	1.0	·	–	·
Cc1cc(NC(=O)c2ccc(NS(=O)(=O)c3ccc(C)c(C)c3)cc2)no1	–	–	·	–	·
COc1ccc(/C=C/C(=O)Nc2cc(C)on2)cc1	–	–	–	–	–
